# Reference: PubChem BioAssay (EPA / NIEHS)
# Results filed as inconclusive are left out. Active and inactive are the calls of the source. Rule for the calls: active = hit-call score of the fitted dose curve at least 0.9, where 1 is the maximum; inconclusive = response in the unintended direction; inactive = score below 0.9.
# Molecular target: human CYP1A1, CYP1A1 (gene 1543) (UniProt P04798)
# Assay: NVS_ADME_hCYP1A1: NovaScreen (NVS) CYP450-related Enzyme Activity (ADME) Assay for human CYP1A1 (AID 2283100)
# Method: NVS_ADME_hCYP1A1 is a biochemical, single-readout assay that uses extracted gene-proteins in a cell-free assay. Measurements were taken 1 hour after chemical dosing in a 96-well plate.NVS_ADME_hCYP1A1 is one of one assay component(s) measured or calculated from the NVS_ADME_hCYP1A1 assay. It is designed to make measurements of enzyme activity, a form of enzyme reporter, as detected with fluorescence intensity signals by Fluorescence technology.Data from the assay component NVS_ADME_hCYP1A1 was analyzed into 1 assay endpoint. This assay endpoint, NVS_ADME_hCYP1A1, was analyzed in the positive analysis fitting direction relative to Acetonitrile as the negative control and baseline of activity. Using a type of enzyme reporter, loss-of-signal activity can be used to understand changes in the enzymatic activity as they relate to the gene CYP1A1. Furthermore, this assay endpoint can be referred to as a primary readout, because this assay has produced multiple assay endpoints where this one serves a enzymatic activity function. To generalize the intended target to other relatable targets, this assay endpoint is annotated to the cyp intended target family, where the subfamily is xenobiotic metabolism.
# Binding assays used specific radioligands (tritiated, iodinated) with non-radioactive competitive displacement ligands in agonist or antagonist protocols (as indicated) and various reference compounds and inhibitors to titrate specific binding to receptors and transporters. Most enzyme assays (CYPs, kinases, phosphatases, proteases, HDACs) used recombinant protein and specific substrates (fluorescence mostly, some colorimetric and radioactive) and inhibitors, followed by a biochemical separation of substrate and product. All assays for the biochemical HTS were initially run in duplicate at a single concentration (10 uM for CYP450 assays and 25 uM for all others). Assay-chemical combinations meeting a pre-defined threshold (e.g., 30% inhibition and other criteria defined below) were then run in singleton concentration-response format with maximum concentration of 20 uM for CYPs and 50 uM for all others. Each assay was run with positive and negative controls, and concurrent controls on every plate. The follow-up (secondary) screen tested active chemical-pairs in concentration series, as well as a few additional assays not tested in the primary screen, some selected negative inactives, and several cases re-run in the concentration series for confirmatory purposes.
# Chain of human CYP1A1, CYP1A1 (gene 1543) (P04798 whole entry, looked up): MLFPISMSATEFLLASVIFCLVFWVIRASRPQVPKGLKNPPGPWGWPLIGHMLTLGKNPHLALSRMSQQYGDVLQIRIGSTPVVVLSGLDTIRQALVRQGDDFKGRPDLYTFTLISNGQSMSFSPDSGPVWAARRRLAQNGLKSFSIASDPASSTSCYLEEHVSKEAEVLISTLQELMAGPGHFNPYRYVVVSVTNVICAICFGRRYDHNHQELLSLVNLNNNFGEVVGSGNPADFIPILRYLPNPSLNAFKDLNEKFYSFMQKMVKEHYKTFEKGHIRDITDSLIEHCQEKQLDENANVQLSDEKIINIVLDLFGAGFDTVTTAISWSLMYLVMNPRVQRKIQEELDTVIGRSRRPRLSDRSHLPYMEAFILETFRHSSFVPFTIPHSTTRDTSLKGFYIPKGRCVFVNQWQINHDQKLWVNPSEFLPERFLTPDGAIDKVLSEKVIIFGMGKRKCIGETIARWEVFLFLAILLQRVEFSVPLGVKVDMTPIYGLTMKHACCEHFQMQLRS
Structure (SMILES),outcome,AC50
O=C(O)c1cc(N=Nc2ccc(S(=O)(=O)Nc3ccccn3)cc2)ccc1O,inactive,
CCc1cc(SCc2sc(-c3ccc(C(F)(F)F)cc3)nc2CN2CCN(c3ccc(OC)cc3)CC2)ccc1OCC(=O)O,inactive,
CC(C)(O)c1coc(S(=O)(=O)NC(=O)Nc2c3c(cc4c2CCC4)CCC3)c1,inactive,
Oc1ccc2c(c1)-c1ccccc1C2,,6.18 µM (active)
CC(C)=CCCC(C)CCO (stereo unspecified),inactive,
Cc1[nH]cnc1C[C@H]1CCc2c(C)c3ccccc3n2C1=O,,3.83 µM (active)
Fc1ccccc1[C@@H](F)COC1CCC(Nc2ncnc3[nH]ncc23)CC1 (stereo partly specified),inactive,
Cc1c(-c2cccnc2)c2ccccc2n1CCCCC(=O)O,,4.39 µM (active)
CCOC(=O)COc1ccc2c(c1)CC(NCC(O)c1cccc(Cl)c1)CC2 (stereo unspecified),inactive,
CC(=O)OCCC(C)C,inactive,
CN(C)c1ccc(Cc2ccc(N(C)C)cc2)cc1,inactive,
